Shown are actives, neighbours in structure and some others; about 2.3% of the full set was active somewhere.
SENP8 block-1: human SENP8 protease inhibitors, primary screen, biochemical, fluorescence, Nedd8 protein substrate, uHTS; 360,000 compounds, 0.64% hits; Sentrin-specific protease 8 (Homo sapiens), Q96LD8; recombinant SENP8; AID 602440, 2012; inhibition, % at 20 µM; in the data active = inhibition mostly above about 40%, no sharp cut-off; inactive = mostly below about 27%
Target sequence (Q96LD8 whole entry, looked up): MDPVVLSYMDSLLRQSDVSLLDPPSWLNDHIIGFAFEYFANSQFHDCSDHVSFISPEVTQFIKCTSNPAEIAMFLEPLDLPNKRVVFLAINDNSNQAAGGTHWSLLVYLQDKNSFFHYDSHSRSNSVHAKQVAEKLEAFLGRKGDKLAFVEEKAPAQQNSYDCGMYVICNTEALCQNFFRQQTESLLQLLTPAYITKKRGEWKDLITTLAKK
SENP8 block-2: SENP8 protease inhibitors, primary screen, biochemical, luminescence | Sentrin-specific protease 8 (Homo sapiens), Q96LD8 | purified SENP8, Z-RLRGG-aminoluciferin cleavage | inhibition, % at 10 µM | 330,000 compounds, 1.2% hits | AID 2540, 2010; in the data active = inhibition above about 50%
SENP6 block: SENP6 protease inhibitors, primary screen, biochemical, luminescence, uHTS; Recombinant SENP6 catalytic domain, aminoluciferin luminescence; AID 2599, 2010; 330,000 compounds, 1.8% hits; Sentrin-specific protease 6 (Homo sapiens), Q9GZR1; inhibition, % at 10 µM;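 active = inhibition above about 50% at the single tested dose, limit read from the data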;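 also: plate controls were DMSO wells with enzyme for no effect and DMSO wells lacking enzyme for full effect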
SENP7 inh: SENP7 protease inhibitors, primary screen, biochemical, luminescence, uHTS; AID 434973, 2010; inhibition, % at 5 µM; recombinant SENP7, Z-RLRGG-aminoluciferin luminescence, 40 min; Sentrin-specific protease 7 (Homo sapiens), Q9BQF6; 330,000 compounds, 1.5% hits;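 active = inhibition above about 50% at the single test dose, limit read from the data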;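 also: plate controls were DMSO with enzyme for no effect and no enzyme buffer wells for full effect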
Target sequence (Q9BQF6 706-1050 limits assumed): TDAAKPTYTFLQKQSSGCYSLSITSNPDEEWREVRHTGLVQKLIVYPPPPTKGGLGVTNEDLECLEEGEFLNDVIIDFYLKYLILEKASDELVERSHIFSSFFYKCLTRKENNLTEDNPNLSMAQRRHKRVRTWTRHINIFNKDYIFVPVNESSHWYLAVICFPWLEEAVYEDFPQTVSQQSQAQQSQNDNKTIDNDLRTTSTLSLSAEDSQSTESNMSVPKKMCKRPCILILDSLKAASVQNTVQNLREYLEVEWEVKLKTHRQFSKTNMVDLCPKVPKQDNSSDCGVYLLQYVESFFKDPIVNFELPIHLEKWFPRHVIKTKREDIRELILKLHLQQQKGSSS
HSP90 refold inh: HSP90 inhibitors, primary screen, cell lysate, luminescence; inhibition, % at 5.6 µM; AID 1789, 2009; 290,000 compounds, 0.91% hits; Heat shock protein HSP 90 (rabbit reticulocyte lysate; luciferase refolding); Rabbit reticulocyte lysate, luciferase refolding luminescence, 3 h;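 active = inhibition above the screen-wide mean plus 3 SD, computed separately per campaign, cut at about 16% in these data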;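 also: 0% = DMSO wells and 100% = 60 µM geldanamycin wells; inhibitors lower the luminescence because luciferase stays unfolded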
LGR2 antag: inhibitors of bursicon-induced LGR2 CRE-luciferase signal, primary screen, cell-based, HEK293, CRE-luciferase reporter, bursicon stimulation; Drosophila bursicon receptor LGR2 (rickets); bursicon-stimulated, 4 h; inhibition, % at 9.99 µM; 380,000 compounds, 0.35% hits; AID 720647, 2013;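 active = drop in luminescence signal, shown as inhibition above about 50% in the replicate tests, limit read from the data, passing the limit was not always enough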;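 also: agonist challenge used bursicon conditioned medium at about half maximal strength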
SENP8 confirm: SENP8 protease inhibitors, retest, confirmation, biochemical, luminescence, single concentration | inhibition, % at 12.5 µM | AID 488912, 2010 | 6,200 compounds, 40% hits | shares compounds with SENP7 inh | Recombinant SENP8, Z-RLRGG-aminoluciferin luminescence, 60 min;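 active = mean inhibition across replicates above about 50%, limit read from the data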
SENP6 confirm: SENP6 protease inhibitors, confirmation, biochemical, luminescence, single concentration; shares compounds with SENP7 inh; recombinant SENP6, Z-RLRGG-aminoluciferin luminescence; inhibition, % at 12.5 µM; 6,200 compounds, 58% hits; AID 488915, 2010
SENP7 conf: SENP7 protease inhibitors, retest, confirmation, biochemical, luminescence, single concentration. inhibition, % at 12.5 µM. shares compounds with SENP7 inh. recombinant SENP7, Z-RLRGG-aminoluciferin luminescence, 40 min. 6,200 compounds, 69% hits
Casp3 select: caspase-3 protease inhibitors, confirmation, selectivity assay for SENP inhibitor project, biochemical, single concentration. shares compounds with SENP7 inh. purified caspase-3, Z-DEVD-aminoluciferin luminescence, 60 min. inhibition, % at 12.5 µM. 6,200 compounds, 60% hits. AID 488918, 2010;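 active = mean inhibition above about 50%, limit read from the data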;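 also: plate controls were enzyme with DMSO for no effect and wells without caspase-3 for full effect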
SENP luc ctr: counter-screen for SENP inhibitors: luminescence interference; shares compounds with SENP7 inh; Pre-incubated SENP8/Z-RLRGG-aminoluciferin, luciferase luminescence interference; inhibition, % at 12.5 µM; 6,200 compounds, 39% hits; AID 488919;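 active = mean inhibition above about 50% when retested at one dose, limit read from the data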;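 also: plate controls were DMSO wells with completed reaction for no effect and substrate without enzyme for full effect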
Starred values were filed as active, the others as inactive; ? = inconclusive; . = no result shown.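 The calls were made as follows, unless noted: active = mean inhibition above about 50% in the one-dose retest (limit read from the data); inactive = the rest.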

SMILES | SENP8 block-1 | SENP8 block-2 | SENP6 block | SENP7 inh | HSP90 refold inh | LGR2 antag | SENP8 confirm | SENP6 confirm | SENP7 conf | Casp3 select | SENP luc ctr
CC(=Nc1ccc(O)cc1)c1sc2ccccc2c1O | 15.8 | 75.1* | 88.9* | 78.6* | -3.1 | . | 79.9* | 79.9* | 95.9* | 68.5* | 81.3*
CCOc1ccc(OCCSc2nc(C)cc(=O)[nH]2)cc1 | 3.2 | 70.4* | 66.0* | 50.6* | 12.4 | . | 26.3 | 72.4* | 61.1* | 78.6* | 3.4
C[C@@H]1CN([C@@H](C)CO)C(=O)c2cc(-c3ccc(F)cc3)cnc2O[C@@H]1CN(C)CC1CC1 | . | . | . | . | . | 17.6 | . | . | . | . | .
COc1ccc(NC(=O)Nc2ccc3c(c2)CC(=O)N([C@@H](C)CO)C[C@@H](C)[C@H](CN(C)Cc2ccc(C(=O)O)cc2)O3)cc1 | . | . | . | . | . | 12.0 | . | . | . | . | .
Cc1ccc(-n2nc(C)c(C(=O)O)n2)c(C)c1 | 19.2 | 3.9 | -11.8 | -3.4 | 4.1 | -8.9 | . | . | . | . | .
Nc1ccc(-c2nc3ccccc3s2)cn1 | -294.3 | 66.5* | 79.4* | 69.4* | -4.4 | -78.4 | 75.4* | 72.8* | 91.1* | 77.8* | 47.5
C/C(=N\NC(=O)c1ccccc1NC(=O)c1ccc(Cl)cc1)c1ccncc1 | 11.4 | 89.1* | 96.8* | 97.1* | 51.6* | ? | 24.1 | 96.3* | 100.6* | 97.7* | 18.4
C[C@H]1CN([C@@H](C)CO)S(=O)(=O)c2ccc(-c3cncnc3)cc2O[C@@H]1CN(C)C | . | . | . | . | . | 25.3 | . | . | . | . | .
O=C(Cc1cccs1)N/N=C/C=C/c1ccco1 | 4.1 | -4.3 | -1.7 | 0.8 | -0.2 | 1.7 | . | . | . | . | .
C[C@H]1CN([C@@H](C)CO)C(=O)Cc2cc(NS(=O)(=O)c3ccc(F)cc3)ccc2O[C@H]1CN(C)S(=O)(=O)c1ccccc1 | . | . | . | . | . | 1.9 | . | . | . | . | .
Cc1ccnc(NC(=O)c2cc3cc(F)ccc3s2)c1 | -65.6 | 73.1* | 87.1* | 73.1* | 10.8 | -16.6 | 78.8* | 78.2* | 94.8* | 72.6* | 59.6*
Cc1sc(NC(=O)c2ccc(Br)s2)c(C(N)=O)c1C | -54.1 | 25.9 | 76.3* | 50.6* | -2.7 | -15.6 | 24.8 | 19.9 | 44.6 | 22.4 | 10.7
COc1ccccc1NC(=O)c1cc2ccccc2o1 | 29.4 | 33.7 | 56.6* | 43.9 | -6.6 | . | 45.6 | 42.1 | 78.4* | 49.9 | 54.3*
CN(C)c1ccc(NC(=O)Nc2cccc(Cl)c2)cc1 | 17.3 | 80.4* | 89.2* | 88.5* | -0.7 | . | 76.3* | 85.4* | 99.3* | 82.2* | 66.2*
Cn1nccc1C(=O)Nc1ccc2c(c1)OCCO2 | 14.4 | 54.6* | 81.5* | 70.7* | 6.3 | 24.0 | 57.5* | 58.1* | 87.7* | 87.6* | 65.2*
CCCNC(=O)N[C@@H]1CC[C@H](CCn2cc(C3CC3)nn2)O[C@@H]1CO | . | . | . | . | . | -0.4 | . | . | . | . | .
Brc1ccc(-c2nc3ccccc3s2)s1 | -376.2 | 94.8* | 95.1* | 96.3* | -4.4 | -22.0 | 65.8* | 82.2* | 86.7* | 28.4 | 67.4*

Compound activity as filed in PubChem.
